In the library only some 2.4% were active in any assay of this set; here they are far more common.
NOD2-RIPK2 inh = inhibitors of human NOD2-RIPK2 interaction; O43353; CHO BLA complementation NOD2-RIPK2, CCF4 ratio; inhibition, % at 4.98 µM; 360,000 tested, 0.38% active; AID 624267; in the data active = inhibition above about 21%;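 also: 0% = vehicle only and 100% = reference blocker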
ABHD5-PLIN5 inh = blocks binding of human ABHD5 to perilipin-5. Split G. princeps luciferase complementation, luminescence, 4 h. inhibition, % at 4 µM. 360,000 tested, 0.78% active;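 active = inhibition above the mean inhibition across every tested compound plus 3 SD, cut at about 22% in these data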;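 also: 0% = DMSO only wells and the 100% control is not disclosed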
m5-HT2A agonist = activates the mouse 5-HT2A serotonin receptor | 360,000 tested, 0.66% active | activation, % at 7.6 µM | P35363 | CHO-K1 mHTR2A beta-arrestin complementation, luminescence; percent of 30 µM serotonin response;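 active = activation above a run cutoff, the mean activation of all tested compounds plus 3 SD, cut at about 14% in these data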;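 also: 0% = plate median of compound wells and 100% = 30 µM serotonin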
TLR4 MyD88 comp = TLR4-MyD88 interaction inhibition in cells; inhibition, % at 8.4 µM; AID 861; O00206+Q99836; 200,000 tested, 0.18% active; HeLa CL3-4 TLR4/MyD88 BLA complementation, FRET ratio; in the data active = inhibition above about 25%;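 also: 0% = vehicle and 100% = reference inhibitor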
CRFBP-R2 block = CRF-BP/CRF-R2 complex antagonism; 350,000 tested, 0.59% active; HEK293 CRF-R2/CRF-BP, CRF-induced calcium fluorescence; inhibition, % at 11.8 µM;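 active = inhibition of the ligand-induced calcium signal above about 50% at the single tested concentration, limit read from the data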
TLR9-MyD88 inh = TLR9-MyD88 interaction inhibition; AID 504734; inhibition, % at 4.98 µM; Q9NR96+Q99836; CHO BLA complementation TLR9-MyD88, CCF4 FRET ratio; 340,000 tested, 0.21% active;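 active = inhibition above the mean over all tested compounds plus 3 SD, cut at about 21% in these data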;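 also: 0% = DMSO only wells and 100% = clavulanate BLA inhibitor control wells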
ABHD5-PLIN5 conf = ABHD5-PLIN5 interaction inhibition, confirmed; inhibition, % at 4 µM; 2,200 tested, 67% active; biochemical ABHD5-PLIN5 interaction, luminescence; AID 651612; shares compounds with ABHD5-PLIN5 inh; in the data active = inhibition above about 23%;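 also: 0% = DMSO vehicle wells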
HNF4 split-luc = active in HNF4 split-luciferase counter-screen for ABHD5-PLIN5 inhibitors. HNF4 dimerization, luminescence, biochemical. AID 651674. inhibition, % at 4 µM. 2,200 tested, 77% active. shares compounds with ABHD5-PLIN5 inh;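 active = mean inhibition across replicate wells exceeding the computed hit threshold, cut at about 13% in these data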;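 also: light from luciferase halves that rejoin when HNF4 fusion proteins dimerize; 0% = DMSO only wells and the 100% control is not given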
* hit, by the source's call; · = not tested or not shown.

SMILES | NOD2-RIPK2 inh | ABHD5-PLIN5 inh | m5-HT2A agonist | TLR4 MyD88 comp | CRFBP-R2 block | TLR9-MyD88 inh | ABHD5-PLIN5 conf | HNF4 split-luc
COc1ccc(NS(=O)(=O)c2cc(NC(=O)c3ccccn3)ccc2OC)cc1Br | 4 | -7 | 0 | · | 4 | -7 | · | ·
C#CCOCCOCCOCCNc1nc(N2CCN(C(=O)CCCCCCCCCCNC(=O)[C@@H](CCSC)n3cc(CCO)nn3)CC2)nc(N2CCN(C(=O)CCCCCCCCCCNC(=O)[C@@H]([C@H](C)O)n3cc(C)nn3)CC2)n1 | -6 | 53* | -2 | · | 12 | 2 | 8 | -17
COc1ccc(C(C)(O)c2nc(-c3ccc(OC)nc3)cs2)cc1 (stereo not given) | 2 | 0 | 0 | · | · | · | · | ·
Cc1ccc(CC#N)c(-c2c(CC#N)ccc(C)c2C)c1C | 4 | 2 | -4 | · | 10 | -4 | · | ·
CCCCOC(=O)Nc1cc(C(=O)OC)ccc1C(=O)OC | -4 | 28* | -2 | 1 | -48 | 7 | 43* | 5
COc1cc(C)c2sc3ccccc3c(=O)c2c1NCCN(C)C | 5 | 32* | -6 | · | -8 | 0 | 27* | 8
COCCCNC(=O)c1csc([C@@H]2C[C@H](O)[C@@H](CO)O2)n1 | 2 | 0 | 10 | · | · | · | · | ·
Cc1ccc(C(C[N+](=O)[O-])c2c(N)n(C)c(=O)n(C)c2=O)cc1 (stereo not given) | -5 | 32* | 1 | · | -2 | -10 | 36* | 44*
CC(C)(C)NC(=O)C1c2ccccc2OCC(=O)N1Cc1ccc2c(c1)OCO2 (stereo not given) | -1 | -4 | -1 | · | · | · | · | ·
O=C1NC(=Nc2ccccc2Cl)S/C1=C\c1cccc([N+](=O)[O-])c1 | -7 | 7 | 5 | · | 14 | -2 | · | ·
Oc1c(CN2CCCC(C(F)(F)F)C2)cc(Cl)c2ccccc12 (stereo not given) | 11 | 24* | 3 | · | 1 | 4 | 9 | 12
CCCC(=O)NC(c1ccco1)c1cc([N+](=O)[O-])c2cccnc2c1O (stereo not given) | -4 | 35* | 0 | 8 | -10 | 1 | 17 | 24*
O=C(Nc1ccccc1)c1cc(C2CCCCN2C(=O)c2cccs2)on1 (stereo not given) | -11 | 2 | 9 | · | · | · | · | ·
CCCNC(=O)C1(C)CCN(C(=O)c2sccc2C)C1 (stereo not given) | -3 | -7 | 0 | · | · | · | · | ·
Cc1c(C(=O)N(Cc2ccco2)Cc2cccs2)oc2ccccc12 | -7 | 28* | -6 | · | 0 | 3 | 20 | 15*
CCCCCCCCOC(=O)c1cc([N+](=O)[O-])c(Sc2ncnc3nc[nH]c23)c([N+](=O)[O-])c1 | 18 | 28* | 10 | · | 2 | -9 | 99* | 90*
COc1cc(CNCc2ccccn2)ccc1OCc1ccc(Cl)cc1Cl | 17 | 25* | 6 | 9 | -3 | 3 | 7 | 7
Cc1ccccc1OCCNc1cc(N2CCCCC2)ccc1[N+](=O)[O-] | 3 | 1 | -8 | -4 | -19 | 0 | · | ·
CCOc1ccc(C(C)=O)cc1N1C(=O)C2C3C=CC(O3)C2C1=O (stereo not given) | 5 | 30* | 3 | 8 | 45 | 6 | 17 | 80*
O=C(/C=C/c1ccco1)c1cccc([N+](=O)[O-])c1 | -1 | 29* | -3 | · | -24 | -1 | 46* | 30*
CCc1nc(OCc2ccco2)c2sc3nc4c(cc3c2n1)COC(C)(C)C4 | 8 | 33* | -4 | 1 | -14 | -3 | 47* | 74*
COc1ccc(CCNC(=O)CN(c2cccc([N+](=O)[O-])c2)S(C)(=O)=O)cc1OC | -9 | 82* | -3 | -19 | 6 | 0 | 7 | 5
CCc1nc2ccc(C(=O)NCCN3CCNC3=O)cn2c1N(C)CCC(C)C | -6 | -4 | -2 | · | · | · | · | ·
CC(C(c1ccc2c(c1)OCO2)c1c(N)n(C)c(=O)n(C)c1=O)[N+](=O)[O-] (stereo not given) | -8 | 33* | -4 | · | -4 | -6 | 6 | 12
CCCCn1nnnc1C1(C)CCC(=O)N1CCCn1ccnc1 (stereo not given) | -8 | 59* | 0 | · | · | · | 47* | 46*

Assay outcomes (PubChem)
